From PubChem BioAssay (NCI)
The panel holds about 83,000 compounds, 20% with a hit somewhere; the sample as a whole holds those more often.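 Assay: single dose, 48 h. Readout: percent growth (0 = no net growth; negative = cell death). Active: <10.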 A number with no mark means an inactive call. Calls of active or inactive are those of the source.

System: NCI/ADR-RES ovarian
Experiment: NCI-60 one-dose screen, 48 h (100 = growth as untreated, 0 = no growth, -100 = all killed)
Settings: 10 µM
Experimental: Growth inhibition of the NCI/ADR-RES human […] tumor cell line is measured as a screen for anti-cancer activity. Cells are grown in 96 well plates and exposed to the test compound for 48 hours. Compounds are tested at a single concentration, which is 10^-5 M for most compounds. The reported endpoint is percent growth (GI% or GIPRCNT), where numbers from 0 - 100% represent growth inhibition, and numbers from -100% - 0 represent cell death. For example, a value of 40 represents 60% growth inhibition. A value of 0 means no net growth occurred over the course of the experiment. A value of -40 indicates 40% of cells at the beginning of the experiment died by the end of the experiment. A value of -100 means all cells are dead at the end of the experiment.
NCI-60 Human Tumor Cell Lines Screen was performed using the standard one-dose NCI protocol, which is described in more detail at https://dtp.cancer.gov/discovery_development/nci-60/default.htm.
Compounds with GIPRCNT values below 10 were considered active. Activity score was based on GIPRCNT using the following formula: […]
Score is 0 for GIPRCNT values of 100 or above, 50 for GIPRCNT values of 0, and 100 for GIPRCNT values of -100.

Q: Which growth does the source give for O=S(=O)(Oc1ccc(-c2ccc3sccc3c2)cc1)c1ccccc1 here?
A: 103%

Q: With Cc1c2cnccc2c(C)c2c1c1cc(O)ccc1n2C(C)C as the compound, how does the growth read?
A: 1.26% (active)

Q: With CC(C)(C)OC(=O)N1CCc2c(sc3ncnc(N/N=C/c4ccccc4Br)c23)C1 as the compound, how does the growth read?
A: 71.6%

Q: CC(C)(C)c1ccc(S(=O)(=O)N[C@H]2CC[C@H]3[C@@H]4CCc5cc(OS(=O)(=O)O)ccc5[C@H]4CC[C@]23C)cc1 was tested. Which growth did it give?
A: 47.3%

Q: Which growth does the source give for COc1ccc(N=Nc2cc(OC)c(OC)c(OC)c2)cc1 here?
A: 91.2%

Q: C=C1CCC2(C#N)[C@H]3[C@H](CC[C@@H]2C)[C@@H](C)C[C@@H](CC(C)(C)NC(=O)CN2CCC2=O)[C@H]13 (stereo not given in full) was tested. Which growth did it give?
A: 59.2%

Q: Which growth does the source give for CC(C)C1=C(O)C2=C(C(=O)C1=O)[C@@]1(C)CCCC(C)(C)[C@@H]1CC2 here?
A: 39.7%

Q: With COc1ccc(-c2nn(-c3cccc(Cl)c3)cc2/C=C2\NC(=S)N(c3ccc(Cl)cc3)C2=O)cc1 as the compound, how does the growth read?
A: 7.34% (active)

Q: With CCOc1ccccc1/C=N\N=C\c1ccccc1O as the compound, how does the growth read?
A: 99.9%

Q: Which growth does the source give for O=C(O)Cc1ccc(O)c(O)c1 here?
A: 111%

Q: How did the growth turn out when O=C(COc1cccc(/C=C2\CSc3ccc(Cl)cc3C2=O)c1)c1ccc(Cl)cc1 was run?
A: 72.8%

Q: COc1cc(-c2nn(-c3ccc(NC(=O)NCCNS(=O)(=O)c4ccc(F)cc4)cc3)cc2-c2ccncc2)ccc1Cl was tested. Which growth did it give?
A: 79.2%

Q: With CN1CCc2c(sc3nc4n(-c5ccc(Cl)cc5)c(=O)[nH]n4c(=O)c23)C1 as the compound, how does the growth read?
A: 99%

Q: How did the growth turn out when O=C(Nc1cc([N+](=O)[O-])c2[nH]c(=O)c3ccccc3c2c1)C(F)(F)F was run?
A: 76.9%

Q: CN(C)CCN(Cc1ccccc1)c1ccc2ccccc2n1 was tested. Which growth did it give?
A: 94.2%

Q: With COC1OC(COS(=O)OC)C(O)C(O)C1OS(=O)OC (stereo not given) as the compound, how does the growth read?
A: 98.1%

Q: For COc1cc(/C=C/c2cc(/C=C/c3ccc(O)c(OC)c3)[nH]c(=O)n2)ccc1O, which growth is on record?
A: 90.7%

Q: With N#Cc1ccc(C(=O)CSc2nccc(Nc3ccc(C(=O)O)cc3)n2)cc1 as the compound, how does the growth read?
A: 108%

Q: With CC(=O)Nc1cc2c(cc1Cl)Cc1cc(Cl)ccc1-2 as the compound, how does the growth read?
A: 97%

Q: For Cc1ccc(-n2c(C)nn3c(=O)c4c5c(sc4nc23)CN(C)CC5)cc1, which growth is on record?
A: 101%

Q: With CC(=O)N[C@H](C(=O)N[C@@H](CCCNC(=N)N)C(=O)N[C@@H](CCCCN)C(=O)N[C@@H](CCCNC(=N)N)C(=O)N[C@]1(C)CCC/C=C\CCC[C@@](C)(C(=O)N[C@@H](CC(C)C)C(=O)N[C@@H](CC(C)C)C(=O)N[C@@H](CCC(N)=O)C(=O)N[C@@H](CCC(=O)O)C(=O)N[C@@H](CCCNC(=N)N)C(=O)N[C@@H](CCC(=O)O)C(=O)N[C@@H](CC(C)C)C(=O)N[C@H](C(=O)N[C@@H](CCC(=O)O)C(N)=O)C(C)C)NC(=O)[C@H](CCCNC(=N)N)NC(=O)[C@H](CC(C)C)NC1=O)C(C)C as the compound, how does the growth read?
A: 109%

Q: Which growth does the source give for CCOC(=O)c1sc2ncnc(Nc3ccc4c(cnn4C(=O)Nc4ccc(C)c(Cl)c4)c3)c2c1C here?
A: 105%

Q: CC(=O)N[C@H](C(=O)N[C@@H](CCCNC(=N)N)C(=O)N[C@@H](CCCCN)C(=O)N[C@@H](CCCNC(=N)N)C(=O)NC(C(=O)N[C@@H](CC(C)C)C(=O)N[C@@H](CCCNC(=N)N)C(=O)N[C@@]1(C)CCC/C=C\CCC[C@@](C)(C(=O)N[C@@H](CCCNC(=N)N)C(=O)N[C@@H](CCC(=O)O)C(=O)N[C@@H](CC(C)C)C(=O)N[C@H](C(=O)N[C@@H](CCC(=O)O)C(N)=O)C(C)C)NC(=O)[C@H](CCC(N)=O)NC(=O)[C@H](CC(C)C)NC(=O)[C@H](CC(C)C)NC1=O)[C@@H](C)O)C(C)C (stereo not given in full) was tested. Which growth did it give?
A: 17.3%

Q: For CN1CCN(CCC(=O)Nc2cccc(-n3cc(-c4ccncc4)c(-c4ccc(Cl)c(O)c4)n3)c2)CC1, which growth is on record?
A: 29.7%

Q: CC(=O)C1N=NCC1c1ccccc1 (stereo not given) was tested. Which growth did it give?
A: 104%

Q: Which growth does the source give for CN1C(=O)C2(Nc3cc(Cl)ccc3S2)c2cc(Cl)ccc21 (stereo not given) here?
A: 93.6%

Q: With COc1ccc(-c2cc(-c3ccc(Cl)cc3)nc(SCCCCCCC(=O)NO)n2)cc1OC as the compound, how does the growth read?
A: 20%

Q: O=C(CNc1nnc(-c2cccnc2SCc2ccccc2)s1)Nc1nc(Cl)cc(Cl)n1 was tested. Which growth did it give?
A: 114%

Q: Which growth does the source give for O=C1/C(=C/c2ccc([N+](=O)[O-])s2)Oc2cc(Cl)ccc21 here?
A: 24%

Q: Which growth does the source give for O=C1CSC(=S)N1/N=C/c1ccc(Cl)s1 here?
A: 97.5%

Q: COc1cc2cc(Oc3ccc(NC(=O)Nc4ccc(Cl)c(Cl)c4)cc3)c(C)nc2cc1OC was tested. Which growth did it give?
A: 17.1%

Q: Which growth does the source give for CC[N+](CC)=c1ccc2nc3c(cc(NCc4ccccc4)c4ccccc43)oc-2c1 here?
A: -7.86% (active)

Q: How did the growth turn out when O=C(CCn1cnc2c(cc(-c3ccccc3)n2-c2ccccc2)c1=O)Nc1ccc(F)cc1 was run?
A: 55.1%

Q: How did the growth turn out when COc1ccc(-c2nn(-c3cccc(Cl)c3)cc2-c2cc(-c3ccccc3)[nH]c(=O)c2C#N)cc1 was run?
A: 37.8%

Q: How did the growth turn out when CN1CCN(CC(=O)Nc2cccc(-n3cc(-c4ccncc4)c(-c4ccc(Cl)c(O)c4)n3)c2)CC1 was run?
A: 42.2%

Q: With N#Cc1c(-c2ccc(Cl)cc2)cc(-c2cc(O)ccc2O)nc1N as the compound, how does the growth read?
A: 65.3%

Q: For O=C(CI)OCC(COC(=O)CI)OC(=O)CI, which growth is on record?
A: 95.6%

Q: How did the growth turn out when Cc1ccc(C(C)C)c(O)c1NC(=O)OC(C)C was run?
A: 98.3%

Q: COc1ccc(-c2n[nH]nc2-c2cc(OC)c(OC)c(OC)c2)cc1 was tested. Which growth did it give?
A: -28.8% (active)

Q: COC(=O)c1cc2oc(/C=C3/SC(=S)N(N)C3=O)cc2n1Cc1ccccc1 was tested. Which growth did it give?
A: 52.5%
